High-throughput results (PubChem BioAssay)
SKN-1 block: blocks SKN-1 activity in C. elegans | C. elegans VP596 Pgst-4::GFP/RFP ratio, acrylamide-induced, 24 h | inhibition, % at 21.8 µM | actives 0.49% (n = 360,000) | AID 624304;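 active means interference check ratio from 0.5 to 1.5 plus GFP to RFP signal ratio inhibition reaching or exceeding a fixed threshold, cut at about 30% in these data, passing the limit was not always enough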
NR1D1 modulator: Rev-erb alpha (human) modulation; P20393; Rev-erbα–FITC-DNA binding, fluorescence polarization, 90 min; AID 1259318; actives 0.79% (n = 370,000); activity, % at 10 µM;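 active means activity above about 14%, limit read from the data; passing the limit was not always enough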;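 further: 0% = DMSO wells with 35 nM protein and 100% = DMSO wells with 750 nM protein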
RAM network inh: blocks the yeast RAM network; S. cerevisiae dse1pr::URA3 reporter, 5-FOA growth OD615, 2 d; analog-sensitive cbk1-as2 kinase mutant strain; inhibition, % at 50 µM; actives 1.8% (n = 190,000); AID 868;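 active means inhibition above a set limit, 3 SD over mean compound inhibition, cut at about 8.4% in these data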;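 further: 0% = DMSO-only wells with no growth and 100% = 10 µM 1-NA-PP1 full growth; inhibition rescues growth on 5-FOA so higher OD means more RAM inhibition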
PG9 Ab binder: PG9 antibody binding by small molecule; TR-FRET gp120-PG9 antibody binding; inhibition, % at 6.7 µM; actives 0.43% (n = 360,000); AID 624416; in the data active means inhibition above about 8.5%
EP2 mod: modulators of human EP2 prostaglandin E2 receptor; P43116; EP2-expressing cells, cAMP HTRF FRET, PGE2 co-stimulation; induction, % at 25 µM; actives 0.83% (n = 260,000); AID 940;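 active means compounds whose cAMP rise, as percent of the full-agonist control response, exceeds 60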;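 further: rat C6 glioma line stably carrying human EP2 under a CMV promoter; the protocol text gives 20 µM as final concentration; 100% = response of wells given 1 µM PGE2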
Target sequence (P43116 whole entry, looked up): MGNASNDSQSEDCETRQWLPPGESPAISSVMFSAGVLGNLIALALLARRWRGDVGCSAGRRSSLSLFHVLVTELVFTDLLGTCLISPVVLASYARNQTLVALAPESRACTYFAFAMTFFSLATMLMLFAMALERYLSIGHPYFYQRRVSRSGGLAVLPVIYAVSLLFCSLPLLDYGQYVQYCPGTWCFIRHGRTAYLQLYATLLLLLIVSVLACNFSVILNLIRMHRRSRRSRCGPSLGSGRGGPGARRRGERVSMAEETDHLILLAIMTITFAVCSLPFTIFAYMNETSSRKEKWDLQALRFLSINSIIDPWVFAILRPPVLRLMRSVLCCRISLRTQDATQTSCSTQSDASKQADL
EP2 antag: EP2 receptor (human) inhibition. P43116. C6 glioma cells expressing human EP2, cAMP TR-FRET; cells stimulated with saturating PGE2. inhibition, % at 25 µM. actives 0.52% (n = 260,000);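 active means percent inhibition above 40 after rounding to a whole number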;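 further: rat C6 glioma host cells with rolipram phosphodiesterase inhibitor present; the protocol text gives 20 µM as final concentration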
An asterisk follows results filed as active; / = not tested or not shown. Only some compounds are listed: those with a hit (about 2.9% of all), similar ones and a draw of the others.

SMILES	SKN-1 block	NR1D1 modulator	RAM network inh	PG9 Ab binder	EP2 mod	EP2 antag
COc1ccc(CCn2c(-c3ccc(Cl)cc3)n[nH]c2=S)cc1OC	6	-2	0	-1	-2	3
Cc1cc(N/N=C/c2ccc(O)cc2O)nc(-c2ccccc2O)n1	-3	/	10*	/	-57	80*
O=C(NC1CCCCC1)C(c1cccs1)N(C(=O)c1ccccn1)c1ccccc1 (configuration not stated)	7	-4	9.5*	0	-42	21
Cn1nccc1-c1ccc(C(=O)Nc2cccc(NS(C)(=O)=O)c2)c2occc12	37*	5	/	1	/	/
CN1CCN(Cc2nc3ccccc3c(=O)n2Cc2nc(-c3ccc([N+](=O)[O-])cc3)cs2)CC1	-2	-2	5	-2	-22	49*
O=C(/C=C/Nc1ccccc1F)c1cccs1	85*	5	5	0	10	7
O=C(CSc1nc2sc3c(c2c(=O)[nH]1)CCCC3)NCCc1ccccc1	/	/	/	/	-45	4
O=c1c2ccccc2sc2c(CO)ccc(NCCN3CCCCC3)c12	1	6	/	-2	-42	58*
CC(C(=O)N1CCC(c2ccncc2)CC1)c1ccccc1 (configuration not stated)	/	/	/	/	-34	6
N#Cc1c(NC(=O)C(F)(F)F)sc2c3c(=O)c4ccccc4c(=O)c=3oc3ccccc3c12	/	/	/	/	-6	42*
CCOC(=O)Cc1csc(NC(=O)c2ccc(Br)s2)n1	/	/	-2	/	18	9
Cc1ccc(NC(=O)Cn2c(=O)c3cccn3c3ccccc32)c(C)c1	12	14	/	1	/	/
CCOc1ccccc1NC(=O)CSc1nc(Cc2ccccc2)nc2ccccc12	/	/	/	/	79*	10
O=C(O)c1ccc2c(c1)[C@@H]1C=CC[C@@H]1[C@H](c1ccccn1)N2	44*	-3	/	-1	/	7
CC(CCc1nc2ccccc2s1)(c1ccc(O)cc1)c1ccc(O)cc1	/	/	/	/	-33	100*
O=C(NCc1ccccc1)c1ccc(=O)[nH]n1	-7	3	-1	-1	14	7
COc1ccc2c(c1)Cc1cc(N=[N+]([O-])c3ccc4c(c3)Cc3cc(OC)ccc3-4)ccc1-2	/	/	/	/	-80	114*
O=C(Oc1ccccc1Br)c1cccc(S(=O)(=O)N2CCOCC2)c1	/	/	/	/	-100	10
CC(C)Oc1ccc(C(=O)Nc2nccs2)cc1	/	/	/	/	-73	12
COc1cc(C2C(C#N)=C(N)OC3=C2C(=O)CCC3)ccc1OCc1ccccc1 (configuration not stated)	/	/	/	/	14	9
COc1ccccc1OCCCn1c(C)c(C#N)c2ccccc21	7	0	11*	-1	-21	4
CCOc1ccc(N(C(=O)c2ccco2)C(C(=O)NC2CCCC2)c2ccccc2)cc1 (configuration not stated)	/	/	/	/	61*	6
O=C(CCCSc1nnnn1-c1cccc2ccccc12)c1ccc(F)cc1	-10	2	9.4*	0	-6	5
CCOC(=O)CSc1nc2c(c(=O)n(C)c(=O)n2C)n1Cc1ccccc1	/	/	/	/	16	5
NC(=O)c1cc(Cc2ccccc2)sc1NC(=O)c1ccco1	3	5	1	2	-9	11
SMILES	SKN-1 block	NR1D1 modulator	RAM network inh	PG9 Ab binder	EP2 mod	EP2 antag
CCc1nc(N(CC)CC)c2oc3ccccc3c2n1	12	3	0	-1	61*	10
O=C(Cn1c(-c2cscn2)nc2ccccc21)Nc1ccc2ccccc2c1	-4	-1	11*	1	4	10
COc1ccc(CCNC(=O)CN2CCC(n3nnc4cc(C)ccc43)CC2)cc1OC	/	/	/	/	-61	5
Cc1cc(NC(=O)CSc2nc(C3CC3)nc3sc4c(c23)CCCC4)no1	/	/	/	/	-5	47*
Cc1c(NC(=O)CSc2ccc3c(c2)OCCO3)c(=O)n(-c2ccccc2)n1C	44*	-1	2	1	-2	6
COC(=O)c1ccccc1NC(=S)N(Cc1ccc2c(c1)OCO2)Cc1cc2cc(OC)ccc2[nH]c1=O	-6	19	8.5*	-3	20	5
O=C(c1cc(F)cc(F)c1)N1CCCC(c2nc3sc4c(c3c(=O)[nH]2)CCCC4)C1 (configuration not stated)	/	/	/	/	1	/
Brc1cccc(-c2nc3ccc(Br)cn3c2Cc2ccsc2)c1	47*	-4	/	0	/	/
CC(C1CC1)N(Cc1ccccc1)C(=O)NC(=O)c1ccccc1 (configuration not stated)	4	-1	1	2	-1	6
Fc1ccc(Cn2cccc2C2=NC(c3ccccc3)CO2)cc1 (configuration not stated)	-14	5	-1	-1	61*	1
CCCc1nc(SCC(=O)Nc2nc(C)c(C)s2)c2ccccc2n1	/	/	/	/	63*	8
CCc1ccc(OCC(=O)NC(NC(=S)Nc2ccc(Cl)cc2)C(Cl)(Cl)Cl)cc1 (configuration not stated)	-1	1	9.5*	0	-16	8
C=CCn1c(=O)c(C(=O)NCc2ccc(Cl)cc2)c(O)c2ccccc21	14	-2	/	3	/	/
O=C(NCC(c1ccccc1)c1ccccc1)c1ncoc1-c1cccs1	/	/	/	/	4	7
CC(=O)c1cccc(S(=O)(=O)N2CCCC(c3nc(-c4ccc(C)o4)no3)C2)c1 (configuration not stated)	20	-5	9.3*	-2	-29	9
Cc1ccc2cc(C#N)c(SCC(=O)Nc3cccc(Cl)c3Cl)nc2c1	/	/	/	/	19	14
Cc1cccc(OCCNc2cc(N3CCN(CCO)CC3)ccc2[N+](=O)[O-])c1	-9	7	0	-1	-7	7
COc1cc(OC)c(OC)cc1/C=C/C(=O)c1ccc(NS(=O)(=O)c2ccc(C)cc2)cc1	10	-7	9.9*	-1	-8	8
CCOC(=O)CN1CC23C=CC(O2)C(C(=O)NCc2cccs2)C3C1=O (configuration not stated)	37*	1	0	1	3	20
O=C(Nc1ccccc1)C1=C[C@H](c2ccc3c(c2)OCO3)C[C@H](OCc2ccc(CO)cc2)O1	-3	5	9.4*	0	2	/
Cc1ccc2nc(-c3ccc(NC(=O)CNC4CC4)cc3)sc2c1	2	-1	-1	2	-66	4
CC1=NN(c2ccc(F)cc2)C(=O)/C1=C\c1c(O)[nH]c(=S)[nH]c1=O	/	/	/	/	-10	9
Cc1cccc(OCc2nnc(SCC(=O)OC3CCCCC3)o2)c1	3	5	10*	1	22	4
C=CCOc1ccc(C(=O)N2CCCC(c3c(S(C)(=O)=O)cnc4ncnn34)C2)cc1 (configuration not stated)	/	/	/	/	10	/
Cn1c(=O)oc2cc(S(=O)(=O)NC3(CN4CCCC4)CCCCC3)ccc21	/	/	/	/	-58	5
CCOC(=O)c1c(NC(=S)Nc2ccccc2)sc(C)c1C	8	8	9.6*	-1	22	9
COc1ccc(/C=N/n2c(=S)n(C)c3ccccc32)cc1OC	8	-3	1	-2	58	0
CCOc1ccccc1NC(=O)C1CCCN1C(=O)NCc1ccccc1 (configuration not stated)	/	/	/	/	-46	5
O=C(NC1CCCCCCC1)NC1CCCCC1	-3	2	1	0	1	10
Cn1nccc1C(=O)N1CCC(Cc2ccccc2)CC1	38*	1	/	-2	/	/
